Results filed as inconclusive are left out. Calls of active or inactive are those of the source. Unless noted, the call rests on the fitted dose curve; in most records, active means well fitted curve in the direction sought with a large enough effect; inconclusive means small, poorly fitted or top-dose-only effect, or another doubt; inactive means no such curve, though single readings can be large; an effect the other way counts as inactive or inconclusive.
Legend:
[1] = target: Lysosomal acid glucosylceramidase (Homo sapiens) (UniProt P04062); assay: Glucocerebrosidase-p2 (AID 348; in the data active means potency below about 10 µM; further: potency means the concentration at half of the fitted maximal effect); conditions: purified GBA, blue fluorogenic substrate, 40 min
Chain of Lysosomal acid glucosylceramidase (Homo sapiens) (P04062 whole entry, looked up): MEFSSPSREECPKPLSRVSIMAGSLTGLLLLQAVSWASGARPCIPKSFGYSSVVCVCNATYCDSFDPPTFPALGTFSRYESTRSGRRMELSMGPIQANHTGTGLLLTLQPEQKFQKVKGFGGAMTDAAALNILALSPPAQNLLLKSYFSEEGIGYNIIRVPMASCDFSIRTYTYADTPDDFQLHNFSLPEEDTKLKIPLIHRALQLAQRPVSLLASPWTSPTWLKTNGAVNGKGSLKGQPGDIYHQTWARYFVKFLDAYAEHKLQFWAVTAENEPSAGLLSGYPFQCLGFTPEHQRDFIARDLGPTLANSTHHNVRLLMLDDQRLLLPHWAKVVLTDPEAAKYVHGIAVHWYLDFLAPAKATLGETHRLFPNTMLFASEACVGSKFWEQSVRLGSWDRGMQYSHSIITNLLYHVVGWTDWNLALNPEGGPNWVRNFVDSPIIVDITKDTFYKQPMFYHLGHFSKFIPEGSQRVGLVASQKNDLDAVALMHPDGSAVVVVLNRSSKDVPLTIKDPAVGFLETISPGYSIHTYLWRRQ
In short: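 Normal human glucocerebrosidase (0.2 nM) with blue fluorogenic substrate (80 uM final) in citrate/phosphate pH 5.9 with 10mM sodium taurocholate, 0.01% tween-20; 40 min RT, NaOH/glycine stop; fluorescence Ex 365/Em 440; AC50 from a titration from 0.6 nM upwards.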

[2] = AP1 Signaling Pathway (AID 357; active means well fitted curve in either direction with a large enough effect, not every such curve was filed as active;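 further: ME-180 reporter cells stimulated with EGF at its EC50 level; on the % scale 0 is the no-effect control and ±100 the full control effect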); conditions: ME-180 AP-1-bla reporter, EGF-induced, beta-lactamase ratio, 5 h; at 7.69 µM (top of the series) unless noted
In short: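 A ratiometric CCF4 readout (405 nm excitation; 460 and 530 nm emission) quantified AP-1-driven beta-lactamase in ME-180 cells after 5 h with compound and EC50 EGF; AC50 values were derived for activators and inhibitors.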

[3] = target: Cytochrome P450 1A2 (Homo sapiens) (UniProt P05177); assay: p450-cyp1a2 (AID 410; calls by dose curve; further: potency means the concentration at half of the fitted maximal effect;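 on activity change, negative = inhibition: -100% = full effect of reference inhibitor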); conditions: recombinant CYP1A2, luciferin-ME demethylation, luminescence; series mostly up to 57 µM
Chain of Cytochrome P450 1A2 (Homo sapiens) (P05177 whole entry, looked up): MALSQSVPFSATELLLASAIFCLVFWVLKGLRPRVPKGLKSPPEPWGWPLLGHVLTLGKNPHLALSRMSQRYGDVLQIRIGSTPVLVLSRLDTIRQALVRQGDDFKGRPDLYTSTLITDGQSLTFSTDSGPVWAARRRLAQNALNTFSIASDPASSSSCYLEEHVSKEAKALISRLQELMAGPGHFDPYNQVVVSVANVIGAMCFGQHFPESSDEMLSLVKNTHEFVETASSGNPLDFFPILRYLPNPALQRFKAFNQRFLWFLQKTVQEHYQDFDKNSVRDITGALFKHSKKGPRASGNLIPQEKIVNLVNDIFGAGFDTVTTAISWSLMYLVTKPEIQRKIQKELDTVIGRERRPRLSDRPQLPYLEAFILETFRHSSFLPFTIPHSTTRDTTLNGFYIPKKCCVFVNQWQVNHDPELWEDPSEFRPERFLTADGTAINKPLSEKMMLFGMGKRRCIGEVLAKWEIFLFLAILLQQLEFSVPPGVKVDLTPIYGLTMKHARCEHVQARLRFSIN
In short: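 Read-out is luminescence from luciferin produced by CYP1A2 demethylation of Luciferin-ME (100uM, at Km). Detection reagent stopped the 60 min NADPH-dependent reaction; signals were normalized to 57 uM furafylline.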

[4] = Stat Signaling Pathway (AID 446; active means well fitted curve in either direction with a large enough effect, not every such curve was filed as active;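 further: ME-180 cervical cancer cells given 40 pM IL-6 alongside compound; SIE-controlled beta-lactamase reporter measured as 460/530 nm FRET emission ratio; on the % scale 0 is the no-effect control and ±100 the full control effect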); conditions: ME-180 SIE beta-lactamase reporter, IL-6 stimulated, 5 h; at 7.69 µM (top of the series) unless noted
In short: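 Overnight-plated ME-180 cells bearing a STAT Inducible Element beta-lactamase reporter; 5 h co-exposure to compound and 40 pM IL-6; values normalized to 300 pM IL-6 and 125 nM JAK inhibitor controls.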

[5] = target: Glucocorticoid receptor (Homo sapiens) (UniProt P04150); assay: GR-GFP Redistribution (AID 450;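 active means compounds whose dose series gives a full or clear partial fitted curve of increased nuclear translocation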; further: potency means the concentration at half of the fitted maximal effect); conditions: U2OS GR-GFP nuclear translocation, laser cytometry, 2 h
Chain of Glucocorticoid receptor (Homo sapiens) (P04150 whole entry, looked up, the tested form may be a part): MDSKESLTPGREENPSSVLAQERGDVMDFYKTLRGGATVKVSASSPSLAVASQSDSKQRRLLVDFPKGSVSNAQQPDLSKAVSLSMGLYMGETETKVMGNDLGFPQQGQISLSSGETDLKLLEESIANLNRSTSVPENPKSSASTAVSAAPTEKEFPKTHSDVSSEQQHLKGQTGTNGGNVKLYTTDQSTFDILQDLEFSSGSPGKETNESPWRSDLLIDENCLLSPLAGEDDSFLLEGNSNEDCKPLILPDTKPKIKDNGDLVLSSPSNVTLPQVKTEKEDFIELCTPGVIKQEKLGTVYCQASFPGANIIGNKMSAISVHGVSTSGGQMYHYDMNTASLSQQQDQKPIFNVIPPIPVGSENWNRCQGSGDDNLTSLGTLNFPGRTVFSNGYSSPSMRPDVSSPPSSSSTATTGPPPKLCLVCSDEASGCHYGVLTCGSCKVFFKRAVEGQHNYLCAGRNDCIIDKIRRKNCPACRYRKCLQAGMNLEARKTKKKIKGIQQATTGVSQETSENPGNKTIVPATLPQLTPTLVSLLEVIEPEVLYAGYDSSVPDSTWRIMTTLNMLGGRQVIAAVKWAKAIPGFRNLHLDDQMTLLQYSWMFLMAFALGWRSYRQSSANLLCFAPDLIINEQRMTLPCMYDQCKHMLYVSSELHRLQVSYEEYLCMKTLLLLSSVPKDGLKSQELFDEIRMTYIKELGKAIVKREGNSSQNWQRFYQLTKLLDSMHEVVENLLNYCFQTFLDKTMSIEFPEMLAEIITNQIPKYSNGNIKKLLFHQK

[6] = target: Glucocorticoid receptor (Homo sapiens) (UniProt P04150); assay: GR-EFC Redistribution (AID 451; calls by dose curve; further: potency means the concentration at half of the fitted maximal effect); conditions: CHO-K1 GR-EFC translocation, beta-gal luminescence, 2 h
In short: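 Translocation of GR-ED fusion to nuclear EA restores b-gal, read by luminescence after 1 h room-temperature detection. Engineered CHO-K1 biosensor cells, 1,000/well, exposed 2 h at 37 C to titrations up to 46 uM final.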

[7] = target: Mitogen-activated protein kinase 10 (Mus musculus) (UniProt Q61831); assay: JNK3 AlphaScreen Assay (AID 530; active means well fitted curve in either direction with a large enough effect, not every such curve was filed as active;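 further: kinase came from lysate of stimulated human HepG2 cells; signal reports phosphorylation of biotinylated GST-cJun 1-79 at Ser73 with 10 µM ATP; on the % scale 0 is the no-effect control and ±100 the full control effect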); conditions: JNK3 lysate, c-Jun phosphorylation; series mostly up to 57.1 µM
In short: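 Kinase buffer: 20 mM Tris-HCl pH 7.6, 10 mM MgCl2, 1 mM DTT, 0.1 mM Na3VO4, 0.01% Tween-20; ATP 10 uM. Substrate biotin-GST-cJun(1-79), enzyme from activated HepG2 lysates. Detection by Ser73 phospho-antibody AlphaScreen.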

[8] = target: 3',5'-cyclic-AMP phosphodiesterase 4B (Homo sapiens) (UniProt Q07343); assay: qHTS Assay for Inhibitors of PDE-IV (AID 607; active means well fitted activation curve with a large enough effect in the main read-out, with a control signal flat, not every such curve was filed as active; further: % of control where 0% means no effect); conditions: HEK293 ACTOne CNG channel cells, membrane potential fluorescence; series mostly up to 22.9 µM
Chain of 3',5'-cyclic-AMP phosphodiesterase 4B (Homo sapiens) (Q07343 whole entry, looked up): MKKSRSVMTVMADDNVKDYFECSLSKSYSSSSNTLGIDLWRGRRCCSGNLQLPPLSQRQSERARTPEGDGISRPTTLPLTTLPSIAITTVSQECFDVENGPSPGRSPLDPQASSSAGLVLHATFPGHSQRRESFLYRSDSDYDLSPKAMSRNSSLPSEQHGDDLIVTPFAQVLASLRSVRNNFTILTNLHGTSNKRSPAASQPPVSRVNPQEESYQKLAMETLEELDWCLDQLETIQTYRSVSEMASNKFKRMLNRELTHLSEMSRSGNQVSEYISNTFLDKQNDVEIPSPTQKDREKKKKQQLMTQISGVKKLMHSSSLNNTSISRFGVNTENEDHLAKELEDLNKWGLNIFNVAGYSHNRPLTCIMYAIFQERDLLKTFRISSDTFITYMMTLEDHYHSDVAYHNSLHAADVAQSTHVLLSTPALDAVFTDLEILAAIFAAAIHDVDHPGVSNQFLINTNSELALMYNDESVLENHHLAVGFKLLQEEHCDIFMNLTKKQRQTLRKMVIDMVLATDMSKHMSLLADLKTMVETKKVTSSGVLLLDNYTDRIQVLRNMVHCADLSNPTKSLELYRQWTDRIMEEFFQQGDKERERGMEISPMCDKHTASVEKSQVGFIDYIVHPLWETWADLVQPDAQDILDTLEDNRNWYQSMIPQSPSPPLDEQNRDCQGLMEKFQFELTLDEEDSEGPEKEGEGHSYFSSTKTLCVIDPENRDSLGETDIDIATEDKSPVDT
In short: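 Live HEK293 cells with a modified cyclic nucleotide-gated (CNG) channel report intracellular cAMP via membrane-potential dye fluorescence (ex 535/em 590 nm). Endogenous PDE-IV was targeted. Compounds were tested at up to 22.9 uM final; RO 20-1724 100 uM served as control.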

[9] = qHTS Assay for Lipid Storage Modulators (AID 1519; calls by dose curve); conditions: Drosophila S3 cells, BODIPY lipid droplet/cell ratio, laser cytometry, cells loaded with oleic acid; for activity change, negative = inhibition: at 57.5 µM (top of the series)
In short: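 Cells seeded at 5,000 per well were treated with compounds over a concentration series and loaded with oleic acid (400 uM, as added). Lipid droplet fluorescence (488 nm excitation, 500-530 nm channel) was read by laser-scanning cytometry and normalized to 20 uM Triacsin C.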

[10] = target: Dual specificity protein kinase CLK4 (Homo sapiens) (UniProt Q9HAZ1); assay: qHTS Assay for Inhibitors of CDC-like Kinase 4 (Kinase-Glo Assay) (AID 1770); conditions: recombinant Clk4, Kinase-Glo ATP depletion luminescence; series mostly up to 66.7 µM; further: on the % scale 0 is the no-effect control and ±100 the full control effect; nearly all actives have a fitted effect of over 65% in size
Chain of Dual specificity protein kinase CLK4 (Homo sapiens) (Q9HAZ1 whole entry, looked up): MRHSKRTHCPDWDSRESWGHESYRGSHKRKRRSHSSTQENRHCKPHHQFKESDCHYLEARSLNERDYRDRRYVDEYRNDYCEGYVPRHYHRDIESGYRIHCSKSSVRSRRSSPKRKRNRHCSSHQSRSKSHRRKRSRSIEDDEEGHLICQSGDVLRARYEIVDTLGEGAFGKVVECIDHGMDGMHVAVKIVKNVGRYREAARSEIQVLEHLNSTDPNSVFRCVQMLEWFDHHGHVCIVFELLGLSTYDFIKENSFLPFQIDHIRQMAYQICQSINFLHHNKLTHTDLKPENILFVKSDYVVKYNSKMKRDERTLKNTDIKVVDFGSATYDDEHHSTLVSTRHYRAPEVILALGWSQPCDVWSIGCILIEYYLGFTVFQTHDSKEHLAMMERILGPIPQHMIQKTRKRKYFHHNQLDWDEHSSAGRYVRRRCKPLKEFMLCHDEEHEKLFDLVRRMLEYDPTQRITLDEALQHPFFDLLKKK
In short: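 25 nM Clk4 with 100 uM RS repeat peptide and 1 uM ATP (final) in Tris pH7.5, 10 mM MgCl2, 4.5 h at room temperature. Remaining ATP measured by Kinase-Glo luciferase luminescence.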

[11] = target: Dual specificity protein kinase CLK4 (Homo sapiens) (UniProt Q9HAZ1); assay: qHTS Assay for Inhibitors of CDC-like Kinase 4 (ADP-FP Assay) (AID 1795); conditions: Transcreener ADP fluorescence polarization; series mostly up to 50 µM;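 further: recombinant human CLK4 phosphorylating RS repeat peptide at 1 µM ATP; on the % scale 0 is the no-effect control and ±100 the full control effect; nearly all actives have a fitted effect of over 60% in size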
In short: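 Recombinant Clk4 (6.25 nM) phosphorylated 100 uM RS repeat peptide with 1 uM ATP in 25 mM Tris pH 7.5, 10 mM MgCl2, 0.5 mM EGTA, 2.5 mM DTT, 0.01% Triton X-100 for 1 h. ADP was detected by Transcreener ADP2 competitive fluorescence polarization after 30 min at room temperature.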

[12] = target: Ubiquitin carboxyl-terminal hydrolase 1 (Homo sapiens) (UniProt O94782); assay: Inhibitors of USP1/UAF1: Pilot qHTS (AID 504865); conditions: purified USP1/UAF1, Ub-rhodamine cleavage fluorescence; series mostly up to 54.9 µM;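 further: rhodamine fluorescence freed from ubiquitin-rhodamine substrate followed over time; top concentration of the series differs between compounds; on the % scale 0 is the no-effect control and ±100 the full control effect; nearly all actives have a fitted effect of over 35% in size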
Chain of Ubiquitin carboxyl-terminal hydrolase 1 (Homo sapiens) (O94782 whole entry, looked up): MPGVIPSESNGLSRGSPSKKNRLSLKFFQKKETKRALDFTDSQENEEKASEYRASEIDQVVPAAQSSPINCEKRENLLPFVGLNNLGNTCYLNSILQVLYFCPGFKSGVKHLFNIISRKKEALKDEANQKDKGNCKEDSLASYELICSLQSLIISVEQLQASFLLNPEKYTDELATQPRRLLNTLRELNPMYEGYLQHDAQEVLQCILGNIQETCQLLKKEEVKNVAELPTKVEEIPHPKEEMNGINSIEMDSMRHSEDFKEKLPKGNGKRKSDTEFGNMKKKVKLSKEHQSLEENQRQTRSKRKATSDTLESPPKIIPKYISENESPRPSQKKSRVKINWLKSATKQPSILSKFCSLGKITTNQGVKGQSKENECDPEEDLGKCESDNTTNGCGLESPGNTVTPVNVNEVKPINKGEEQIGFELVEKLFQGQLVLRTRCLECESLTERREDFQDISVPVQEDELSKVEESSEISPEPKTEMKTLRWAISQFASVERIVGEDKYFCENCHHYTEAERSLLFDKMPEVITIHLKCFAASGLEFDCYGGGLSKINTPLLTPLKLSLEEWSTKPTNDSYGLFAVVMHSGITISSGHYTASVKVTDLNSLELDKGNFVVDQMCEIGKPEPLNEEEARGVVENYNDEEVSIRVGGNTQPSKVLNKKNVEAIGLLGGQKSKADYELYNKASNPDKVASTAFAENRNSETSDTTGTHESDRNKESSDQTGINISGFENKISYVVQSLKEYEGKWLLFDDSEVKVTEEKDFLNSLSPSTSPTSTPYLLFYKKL
In short: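 USP1/UAF1 complex at 1 nM preincubated 15 min at room temperature with compound, then Ub-Rho substrate added at 150 nM final. Fluorescence (480/540 nm) read kinetically in 50 mM HEPES pH 7.8, 0.5 mM EDTA, 1 mM TCEP, 0.1 mg/ml BSA, 0.01% Tween-20.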

[13] = Primary qHTS for small molecule stabilizers of the endoplasmic reticulum resident proteome: Secreted ER Calcium Modulated Protein (SERCaMP) assay (AID 1508630); conditions: SH-SY5Y GLuc-SERCaMP (Gaussia luciferase released on ER calcium loss) secretion, thapsigargin, luminescence; series mostly up to 38.4 µM; further: on the % scale 0 is the no-effect control and ±100 the full control effect
In short: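 The SH-SY5Y reporter protocol was run at 3 concentrations up to 38.3 uM (primary) or 11 concentrations (follow-up): 16 h compound, 100 nM thapsigargin for 4 h, then extracellular luciferase luminescence.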

[14] = target: Cytochrome P450 3A4 (Homo sapiens) (UniProt P08684); assay: qHTS Assay for Activators of Cytochrome P450 3A4 (AID 885); conditions: recombinant CYP3A4, Luciferin-PPXE luminescence, 60 min; series mostly up to 57.1 µM; further: nearly all actives have a fitted effect of over 65% in size
Chain of Cytochrome P450 3A4 (Homo sapiens) (P08684 whole entry, looked up): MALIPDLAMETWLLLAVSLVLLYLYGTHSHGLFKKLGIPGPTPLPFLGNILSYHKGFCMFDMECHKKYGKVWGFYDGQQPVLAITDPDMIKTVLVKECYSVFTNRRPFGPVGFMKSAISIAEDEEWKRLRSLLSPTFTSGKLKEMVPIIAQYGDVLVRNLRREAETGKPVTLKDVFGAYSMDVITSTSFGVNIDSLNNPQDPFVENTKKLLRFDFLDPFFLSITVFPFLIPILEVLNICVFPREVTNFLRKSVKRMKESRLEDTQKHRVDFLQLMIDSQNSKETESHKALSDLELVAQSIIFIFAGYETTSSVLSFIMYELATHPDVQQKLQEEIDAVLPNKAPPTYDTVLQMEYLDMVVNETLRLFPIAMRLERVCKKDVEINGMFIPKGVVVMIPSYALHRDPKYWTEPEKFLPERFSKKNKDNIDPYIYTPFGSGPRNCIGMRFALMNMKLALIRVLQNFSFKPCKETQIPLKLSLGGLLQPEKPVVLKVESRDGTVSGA
In short: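 Using 20nM recombinant human CYP3A4 in potassium phosphate (200mM), substrate Luciferin-PPXE at 25uM, luminescent luciferin detection followed a 60-min RT NADPH reaction; data scaled to 57 uM ketoconazole.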

[15] = qHTS Assay for Identification of Small Molecule Agonists for Hypoxia Response Element Signaling Pathway (AID 914; active means well fitted activation curve with a large enough effect in the signal ratio, with a control signal flat, not every such curve was filed as active; the % refers to the signal ratio; further: potency means the concentration at half of the fitted maximal effect); conditions: ME-180 (cervical carcinoma) HRE-bla reporter, beta-lactamase ratio, CoCl2, 17 h; activation: stronger effect = higher value
In short: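 HRE-bla ME-180 cells with beta-lactamase reporter under hypoxia response element, compounds with EC50 CoCl2 for 17 hours at 37 C. CCF4 substrate, 460nm/530nm emission ratio gave %Activity; AC50 from titration series.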

[16] = NFAT Signaling Pathway (AID 444; active means well fitted curve in either direction with a large enough effect, not every such curve was filed as active); conditions: Jurkat NFAT-bla M1, carbachol, beta-lactamase ratio, 5 h; at 7.69 µM (top of the series) unless noted
In short: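 Read-out: CCF4 FRET ratio (460 nm/530 nm) after 1 h RT dye loading, used for %activity and AC50 from titration series. Cells: Jurkat NFAT-β-lactamase/M1 line, treated with compound plus 1 uM carbachol for 5 h, 37 °C.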

[17] = target: Cytochrome P450 2D6 (Homo sapiens) (UniProt P10635); assay: qHTS Assay for Inhibitors and Substrates of Cytochrome P450 2D6 (AID 891); conditions: recombinant CYP2D6, luciferin-ME EGE luminescence; series mostly up to 57.1 µM; further: potency means the concentration at half of the fitted maximal effect; nearly all actives have a fitted effect of over 60% in size
Chain of Cytochrome P450 2D6 (Homo sapiens) (P10635 whole entry, looked up): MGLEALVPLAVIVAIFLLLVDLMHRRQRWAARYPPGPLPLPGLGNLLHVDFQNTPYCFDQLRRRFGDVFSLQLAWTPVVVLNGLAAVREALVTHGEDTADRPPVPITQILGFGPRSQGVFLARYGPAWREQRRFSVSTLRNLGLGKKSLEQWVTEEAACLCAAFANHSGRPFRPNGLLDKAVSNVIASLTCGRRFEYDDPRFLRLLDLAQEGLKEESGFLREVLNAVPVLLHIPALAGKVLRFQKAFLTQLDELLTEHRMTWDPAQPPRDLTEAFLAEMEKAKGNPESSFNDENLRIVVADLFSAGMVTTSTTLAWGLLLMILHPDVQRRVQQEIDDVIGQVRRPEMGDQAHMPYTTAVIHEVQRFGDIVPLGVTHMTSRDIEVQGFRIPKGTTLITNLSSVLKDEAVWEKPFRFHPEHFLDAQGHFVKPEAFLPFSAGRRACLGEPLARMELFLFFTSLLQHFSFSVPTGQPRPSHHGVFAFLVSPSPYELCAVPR
In short: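 Luminescent read-out of luciferin formed by 5 nM human CYP2D6 demethylating 30 uM Luciferin-ME EGE (Km level) over 60 min at room temperature after NADPH regeneration addition. Data normalized to full inhibition by 1.43 uM quinidine.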

[18] = target: Cytochrome P450 3A4 (Homo sapiens) (UniProt P08684); assay: qHTS Assay for Inhibitors and Substrates of Cytochrome P450 3A4 (AID 884); conditions: recombinant CYP3A4, Luciferin-PPXE luminescence; series mostly up to 57.1 µM; further: on the % scale 0 is the no-effect control and ±100 the full control effect; nearly all actives have a fitted effect of over 50% in size
In short: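 Luminescent readout of luciferin produced by CYP3A4 (20 nM) dealkylation of Luciferin-PPXE, 25 uM (its KM). NADPH-driven reaction ran 60 min at RT after 10 min compound preincubation; data scaled to 57 uM ketoconazole as 100% inhibition.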

[19] = target: Dual specificity protein kinase CLK4 (Homo sapiens) (UniProt Q9HAZ1); assay: qHTS Assay for Inhibitors of CDC-like Kinase 4 (ADP-Glo Assay) (AID 1771); conditions: recombinant CLK4, ADP-Glo luminescence; series mostly up to 80 µM; further: on the % scale 0 is the no-effect control and ±100 the full control effect; nearly all actives have a fitted effect of over 70% in size
In short: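 In this ADP-Glo format, 1 uM ATP and 100 uM RS peptide served as substrates for 25 nM Clk4 in Mg2+/EGTA/DTT/Triton buffer; reactions ran 1 hr at room temperature before luminescent ADP quantification.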

[20] = measured here: cell count channel max response
[21] = measured here: lipid channel max response

CC(=O)NCCNc1cc(-c2ccccc2C)ncn1
inactive: Potency [1] > 11.4 µM | activity change, negative = inhibition [2] 12% | activity, negative = inhibition [4] 16.5% | Potency [5] > 46 µM | Potency [6] > 46 µM | outcome [7] | Potency [8] | activity change, negative = inhibition [9] 3.34% | Potency [10] | Potency [11] | Potency [12] | Potency [13]
16.2%: max response [9, 20]
17.3%: max response [9, 21]
active: Potency [3] 15.8 µM

COc1cccc(Cn2c(=O)c(-c3cccc(C#N)c3)nc3cnc(N4CCN(C)CC4)nc32)c1
21.5%: max response [9, 20]
active: Potency [15] 3.16 µM
inactive: Potency [1] > 11.4 µM | Potency [3] | Potency [5] > 9.22 µM | Potency [6] > 46 µM | outcome [7] | Potency [8] | Potency [14] | activity change, negative = inhibition [9] 2.54% | Potency [10] | Potency [11] | Potency [12] | Potency [13]
24.1%: max response [9, 21]

CNc1nc(-c2ccccc2CN(C)C)nc2ccccc12
7.77%: max response [9, 21]
7.86%: max response [9, 20]
active: Potency [3] 3.16 µM | Potency [17] 3.98 µM
inactive: Potency [1] > 11.4 µM | activity change, negative = inhibition [16] -2.05% | activity, negative = inhibition [4] 17.3% | Potency [5] > 46 µM | Potency [6] > 46 µM | outcome [7] | Potency [14] | activity change, negative = inhibition [9] 1.92% | Potency [10] | Potency [11] | Potency [12] | Potency [13]

Cc1ccccc1-c1cc(Nc2ccccc2)ncn1
active: Potency [3] 3.98 µM
30.6%: max response [9, 20]
31.4%: max response [9, 21]
inactive: Potency [1] > 11.4 µM | activity change, negative = inhibition [2] -4.93% | activity change, negative = inhibition [16] 1.39% | activity, negative = inhibition [4] 4.11% | Potency [5] > 46 µM | Potency [6] > 46 µM | outcome [7] | Potency [18] | activity change, negative = inhibition [9] 4.64% | Potency [10] | Potency [11] | Potency [12] | Potency [13]

COCCn1c(=O)c(-c2ccc(F)cc2)nc2cnc(N3CCOCC3)nc21
15.7%: max response [9, 20]
16.8%: max response [9, 21]
active: Potency [3] 5.01 µM
inactive: Potency [1] > 11.4 µM | activity change, negative = inhibition [2] -9.35% | activity change, negative = inhibition [16] 16.8% | activity, negative = inhibition [4] -13.8% | Potency [5] > 9.22 µM | Potency [6] > 46 µM | outcome [7] | Potency [8] | activity change, negative = inhibition [9] 1.75% | Potency [19] | Potency [11] | Potency [12] | Potency [13]

c1cncc(-c2cncnc2NC2CCNCC2)c1
20%: max response [9, 21]
15.6%: max response [9, 20]
inactive: Potency [1] > 11.4 µM | activity change, negative = inhibition [2] 11.1% | activity, negative = inhibition [4] 5.17% | Potency [5] > 46 µM | Potency [6] > 46 µM | outcome [7] | Potency [8] | activity change, negative = inhibition [9] 6.71% | Potency [10] | Potency [11] | Potency [13]
active: Potency [3] 12.6 µM

Reference: PubChem BioAssay (NCATS)
